Assay results published in PubChem BioAssay AID504339 (National Center for Advancing Translational Sciences (NCATS), 2011).
Out of some 390,000 compounds screened, about 17,000 (4.4%) were called active. Inconclusive results (about 8%) are left out. The sample as a whole holds a higher share of actives than the screen did. Unmarked numbers belong to inactive results. Calls come from the whole dose curve; as a rule, active = well fitted inhibition curve with a large enough effect; inconclusive = small, poorly fitted or top-dose-only effect; inactive = no such curve, though single readings can be large or run the other way.

Molecular target: Lysine-specific demethylase 4A (Homo sapiens) (UniProt O75164)
Assay: qHTS Assay for Inhibitors of JMJD2A-Tudor Domain; note: nearly all actives have a fitted effect of over 50% in size
Conditions: AlphaScreen JMJD2A-Tudor / H3K4me3 peptide binding; series mostly up to 114 µM; activity change, negative = inhibition: at the top concentration
Text: JMJD2A is a jumonji-domain-containing lysine demethylase that uses Fe(II) together with 2-OG to effect oxidative demethylation of histones. Methylation is one of many […] modification that affect epigenetic transcription. […] It is proposed that the functions of JmjD2A binding to the histones, is to maintain marks after they are installed and to spread the modifications by […], establishing a self-propagating cycle for rapid methylation over a large area of chromatin. […] Thus, small molecule targeting of the JMJD2A-tudor domain interaction with its target methylhistone mark is expected to enable sophisticated experiments probing the fine regulatory pathways leading to selective demethylation of a given methyllysine locus based on the methylation state of adjacent histone marks. A quantitative high throughput AlphaScreen has been developed to identify small molecule inhibitors based on a protocol published by NCGC and SGC [4].
Although AlphaScreen has significant advantages with its utility in a variety of epigenetic target assays, the primary screening data provided in this deposition should be used with caution due to the prevalence of screening artifacts. The top compound concentration tested was high (>100uM) in this assay, which increases number of actives and potential artifacts. An AlphaScreen counterscreen is highly recommended to be run against any putative actives to eliminate non-specific artifacts. Alternatively, one can use other AlphaScreen assays in PubChem to filter out promiscuous hits.
[1] Lee, J. et al. Distinct binding modes specify the recognition of methylated histone H3K4 and H4K20 by JMJD2A-tudor. Nat Struct Mol Biol. 15(1); 109-11. 2008. PMID: 18084306
[2] Yasgar, et al. Compound Management for Quantitative High-Throughput Screening. JALA. 2008 Apr;13(2):79-89. PMID: 18496600
[3] Inglese, et al. Quantitative high-throughput screening: a titration-based approach that efficiently identifies biological activities in large chemical libraries. Proc Natl Acad Sci. 1;103(31):11473-8. 2006. PMID: 16864780
[4] Quinn et al. A homogeneous method for investigation of methyl-dependent protein-protein interactions in epigenetics. Nucleic Acids Res., 38(2):e11. 2010. PMID: […]
[5] Baell,Holloway. New substructure filters for removal of pan assay interference compounds (PAINS) from screening libraries and for their exclusion in bioassays. J Med Chem. 53(7):2719-40. 2010. PMID: 20131845
NIH Molecular Libraries Probe Production Network [MLPCN]
NIH Chemical Genomics Center [NCGC]
Structural Genomics Consortium (SGC)
To each well of a 1,536w plate, 2ul of JMJD2A-Tudor (final 100nM) and 1ul biotinylated histone peptide methylated at Lys4 [b-H3(1-18)K4me3] (final 50nM) were added in 1x PBS buffer, pH 7.4, containing 0.01% Tween-20, using a nanoliter dispenser. Formation of a protein-peptide complex proceeded at room temperature for 30 min. A Kalypsys pin-tool transferred 23nl of library compound solution in DMSO to each well. Following a 30 min incubation of the protein-peptide complex with compounds at room temperature, a mixture of 40 µg/mL each streptavidin-coated donor and nickel chelate acceptor AlphaScreen beads (final 10 µg/mL) was added in a 1ul dispense for a final volume of 4ul, followed by a brief centrifugation (1000 rpm, 1 min). Plates were incubated protected from the light for 20 min at room temperature. Microplates were then read on an EnVision multilabel plate reader using the 1,536 plate HTS AlphaScreen aperture (excitation time 80 ms, measurement time 240 ms).
% is set by controls: 0 for no effect and ±100 for the full control effect; potency is the fitted concentration of half-maximal effect.

Lysine-specific demethylase 4A (Homo sapiens), sequence (O75164 whole entry, looked up, the tested form may be a part): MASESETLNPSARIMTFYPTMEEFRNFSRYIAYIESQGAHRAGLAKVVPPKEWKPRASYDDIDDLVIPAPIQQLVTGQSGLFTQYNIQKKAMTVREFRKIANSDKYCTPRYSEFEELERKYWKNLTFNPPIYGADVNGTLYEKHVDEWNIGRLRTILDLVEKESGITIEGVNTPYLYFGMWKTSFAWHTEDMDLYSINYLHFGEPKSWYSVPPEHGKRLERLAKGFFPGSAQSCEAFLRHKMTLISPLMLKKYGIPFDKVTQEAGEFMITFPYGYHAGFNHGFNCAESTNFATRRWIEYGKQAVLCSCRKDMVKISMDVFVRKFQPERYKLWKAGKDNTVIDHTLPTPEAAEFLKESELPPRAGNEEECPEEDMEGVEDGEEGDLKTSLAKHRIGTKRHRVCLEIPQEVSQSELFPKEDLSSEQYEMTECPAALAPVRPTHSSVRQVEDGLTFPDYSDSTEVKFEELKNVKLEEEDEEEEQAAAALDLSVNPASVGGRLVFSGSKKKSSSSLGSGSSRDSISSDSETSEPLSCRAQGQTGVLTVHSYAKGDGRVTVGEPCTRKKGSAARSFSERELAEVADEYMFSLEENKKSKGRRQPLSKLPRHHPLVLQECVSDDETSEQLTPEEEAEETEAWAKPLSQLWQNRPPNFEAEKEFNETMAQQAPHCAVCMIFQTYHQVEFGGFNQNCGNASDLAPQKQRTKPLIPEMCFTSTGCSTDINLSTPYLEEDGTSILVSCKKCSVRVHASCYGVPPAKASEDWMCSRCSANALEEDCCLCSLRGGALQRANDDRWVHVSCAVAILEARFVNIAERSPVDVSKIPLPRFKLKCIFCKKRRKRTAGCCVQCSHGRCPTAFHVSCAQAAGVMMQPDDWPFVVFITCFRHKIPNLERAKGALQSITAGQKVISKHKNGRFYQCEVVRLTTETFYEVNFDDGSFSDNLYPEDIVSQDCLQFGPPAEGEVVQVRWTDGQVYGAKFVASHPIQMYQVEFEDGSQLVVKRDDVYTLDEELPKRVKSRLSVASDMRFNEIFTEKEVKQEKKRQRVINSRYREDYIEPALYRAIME

Compound	activity change, negative = inhibition	Potency
CSc1ccccc1NC(=O)CCS(=O)(=O)c1nc(-c2cccs2)cc(C(F)(F)F)n1		22.4 µM (active)
CCc1ccccc1NC(=O)c1cnn(-c2ccc(F)cc2)c1C1CCNCC1	5.18%	
N#Cc1c(-c2ccc(Cl)cc2)c2c([nH]c1=S)CCCC2	-20.6%	
CCCc1cc(=S)n2c([nH]c3ccccc32)c1C#N		25.1 µM (active)
COC(=O)c1cc(NC(=O)CN2CCN(C(C)=O)CC2)cc(C(=O)OC)c1	-0.37% [at 57.1 µM]	
COc1cccc2cc(-c3nc(Cl)c4c5c(sc4n3)CC(C)CC5)c(=O)oc12 (stereo not drawn)	-4.78%	
Cc1ccc(-n2c(C)cc(C(=O)CN3C(=O)C(=O)N(C4CCCC4)C3=O)c2C)cc1		31.6 µM (active)
Cc1ccc(Cl)cc1NC(=O)Cc1ccc(-n2c(C)nc3cccnc32)cc1	-6.21%	
O=C(NNc1ccccn1)c1ccc(Cl)nc1		4.47 µM (active)
O=C(Cn1c(-c2cccs2)cc2ccccc21)NCCc1ccc(Cl)cc1	-13.2%	
CC1(C)SC2c3ccccc3C(=O)N2[C@@H]1C(=O)NCc1ccco1 (stereo partly drawn)	-15.6%	
CCOc1ccc(CNC(=O)c2ccc3c(c2)nnn3C2CCCC2)cc1	-18.5%	
CCCCN(CC)CCCNC(=O)c1nn(C)c2c1CS(=O)(=O)c1ccccc1-2	-9.21%	
COc1ccc(-c2cc3ncccc3cn2)cc1	-16.9%	
O=C(CSc1nnc(CNC(=O)c2ccccc2)n1-c1ccc(F)cc1)Nc1ccccc1F	-0.673%	
CCCN(CCC)C(=O)C(Cc1ccccc1)NS(=O)(=O)c1ccc2c(c1)c(=O)n(C)c(=O)n2C (stereo not drawn)	-18.9%	
COC(=O)CCNc1ccc2c(c1)OCCO2	-29.7%	
O=C(C1CC1)N1CCc2cc(Br)cc(S(=O)(=O)N3CCN(c4ccccc4F)CC3)c21	-11.6%	
Cc1ccc(CCNC(=O)Cn2c(-c3cccs3)cc3cc(F)ccc32)cc1	-6.62%	
O=C(COC(=O)CSc1ccccc1)Nc1ccc(F)cc1F	5.56%	
CCS(=O)(=O)N1CCc2cc(C(=O)NCc3ccc(C)cc3)ccc21	-16.9%	
COCCn1c(SCC(=O)c2cc(C)ccc2C)nc2cc(C(=O)NC3CCCC3)ccc2c1=O	-10.4%	
CCOC(=O)c1cnc(SCC(=O)NCc2ccco2)nc1N	-19.4%	
CCN(C(=O)CSc1ncn[nH]1)c1cccc2ccccc12		3.16 µM (active)
Cc1nc2ccc(S(=O)(=O)NC(C(=O)NCc3ccccc3Cl)C(C)C)cc2s1 (stereo not drawn)	-16.2%	
N#CN1CCC(NS(=O)(=O)c2cccc(F)c2)C1 (stereo not drawn)	-4.11%	
COc1cc(/C=C/C(=O)N2c3ccccc3Sc3ccc(C(F)(F)F)cc32)cc(OC)c1OC	-19.3%	

Compound	activity change, negative = inhibition	Potency
Cc1cccc(C(=O)Nc2ccc(S(=O)(=O)N3CCCCC3c3cccnc3)cc2)c1 (stereo not drawn)	-14.2%	
O=C(NC1=NCCS1)[C@H](Cc1ccccc1)N1C(=O)c2ccccc2C1=O	-19.4%	
CCCn1c(NCc2ccccc2F)nc2ccccc21	4.36%	
COc1ccc(Cl)cc1N(C)C(=O)c1cc2c(=O)oc3ccc(C)cc3c2s1	-2.36%	
COc1ccc(-c2cc(C(F)(F)F)nc(SCC(=O)N(C)Cc3ccccc3)n2)cc1OC	17.5%	
Cc1n[nH]c(=O)n1-c1ccc(Oc2ccccc2)cc1	-11%	
CC(C)c1cc(N=O)cc(C(C)C)c1O	-24.3%	
O=C(Nc1nonc1-c1ccc(Cl)cc1)c1ccco1	-1%	
CCOC(=O)c1c(NC(=O)Cc2coc3ccc(CC)cc23)sc2c1CCC2	5.56%	
COc1cc2nc(SCC(=O)Nc3ccccc3F)n3nc(-c4ccccc4)nc3c2cc1OC	-20.3%	
Cc1ccccc1CSc1nnc(-c2ccccn2)n1N		31.6 µM (active)
N#Cc1cc([N+](=O)[O-])ccc1Oc1cccc(/C=N/NC(=O)c2ccc(Cl)cc2)c1	3.79%	
COc1ccccc1OCc1nnc(SCC(N)=O)n1-c1ccccc1	-10.9%	
Cc1c(C(=O)Nc2cccc(Cl)c2)oc2ccc(S(=O)(=O)N3CCOCC3)cc12	-11.9%	
CC1CCC(N2CC(=O)N(CCC3=CCCCC3)C(c3ccc(F)cc3)C2=O)CC1 (stereo not drawn)	7.65%	
CCC(=O)c1ccc(OCC(O)Cn2nc(C)c(C(C)=O)c2C)cc1 (stereo not drawn)	-28.5%	
Cc1cc(/C=C2\SC(=O)N(C)C2=O)c(C)n1-c1cccc(C(=O)O)c1		56.2 µM (active)
O=C(CCCn1c(=O)c2cccn2c2cccnc21)NCc1ccc(F)cc1	-6.59%	
Cc1sc2ncn(CC(=O)NCCN(C)C)c(=O)c2c1S(=O)(=O)N1CCC(C)CC1		22.4 µM (active)
CC(=O)c1ccc(N2CCN(c3nc4c(S(=O)(=O)c5ccccc5)nnn4c4ccc(Cl)cc34)CC2)cc1	-8.36%	
CN(CC(=O)Nc1cccc(C(F)(F)F)c1)S(=O)(=O)c1cccs1	0.683%	
CC1(C)Cc2c(sc(NC(=O)C(=O)N3CCOCC3)c2C#N)CO1		14.1 µM (active)
C/C(=N\N(C)C)c1ccc(OCCOc2ccc([N+](=O)[O-])cc2)cc1		44.7 µM (active)
COc1ccc(-n2c(=O)c3sc4ccccc4c3n(CC(=O)Nc3cccc(C)c3)c2=O)cc1	-7.95%	
CCc1ccc(CNC(=O)c2ccc(CS(=O)c3ccc(Br)cc3)o2)cc1 (stereo not drawn)	-2.68%	
O=S(=O)(c1cccc(C(F)(F)F)c1)N1CCN(c2nc(-c3cccs3)nc3ccccc23)CC1	-23.4%	
